Data on 93 molecules can be found in PubChem BioAssay AID2314 (National Center for Advancing Translational Sciences (NCATS), 2010).

The campaign covered roughly 300,000 compounds. About 37,000 (12%) were called active. No stated cut-off is given here; in the data, active means max response mostly above about 13% (no sharp cut-off); inactive means mostly below about 14%. For the sample, actives were picked, then their nearest neighbours and some compounds at random.

The nature of the assay: Cycloheximide Counterscreen for Small Molecule Inhibitors of Shiga Toxin. Further: read at 38.3 µM for the half of the compounds with a filed dose; 0% is about no effect. To be noted: cell reporter, cycloheximide protein synthesis inhibition counterscreen; stronger effect = higher value. A general note: The purpose of a counterscreen is to sort out artefacts and off-target activity.
Consider `CCn1c(-c2cc(OC)ccc2OC)csc1=Nc1c(C)n(C)n(-c2ccccc2)c1=O`, for which the max response was -0.97% (inactive).

For the molecule `O=C(CSc1ncn[nH]1)Nc1nsc(-c2ccccc2)n1`, the max response was 15.2% (inactive).

Turning to `O=c1c2c(nc3cc(-c4cccc(Cl)c4)[nH]n13)CCCC2`, the max response is 52.1% (active).

Turning to `C/C(CC(=O)NC(C)(C)C)=N\NC(=O)c1ccco1`, the max response is 40.4% (active).

With `COc1ccc2[nH]c3c(C)c4cc[n+](C)cc4c(C)c3c2c1`, the max response is -3.46% (inactive).

Regarding `COc1ccc(C(=O)NC2CC2)cc1OC1CCN(Cc2cnn(C)c2)CC1`, the max response is -0.356% (inactive).

As to `COc1ccc(C(=O)NC(C)Cn2nc(C)cc2C)cc1OC1CCN(C(C)=O)CC1` (stereo not drawn), the max response was -1.29% (inactive).

Take `NC(=O)CCN1CCN(S(=O)(=O)/C=C/c2ccccc2)CC1`: the max response is -9.41% (inactive).

Regarding `Fc1ccc(/C=N/n2c(COc3ccccc3)n[nH]c2=S)cc1`, the max response is -4.69% (inactive).

In the case of `Cn1cnnc1SCC(=O)NNC(=O)COc1ccc(Br)cc1`, the max response was -2.49% (inactive).

Regarding `O=C(COC(=O)c1ccccc1C(=O)c1ccccc1)c1ccco1`, the max response was 8.15% (inactive).

On to `COc1ccc(-c2ccnc(SCC(=O)N3CCOCC3)n2)cc1`, for which the max response was 2.08% (inactive).

Take `Cc1cccc(OCC(=O)Nc2ccccc2F)c1`: the max response was 44.1% (active).

Regarding `CCCCOc1ccc(C(=O)NCc2ccncc2)cc1`, the max response is 4.92% (inactive).

Consider `CC(=O)c1ccc(NC(=O)c2sc3nc4n(c(=O)c3c2C)CCCCC4)cc1`, for which the max response was 47.8% (active).

For `O=C(NCCCNc1ccc([N+](=O)[O-])cc1Cl)c1ccccc1F`, the max response was 11.2% (inactive).

Consider `CCOc1ccc(N(C(=O)c2snc(C(N)=O)c2N)C(C(=O)NCC2CCCO2)c2c[nH]c3ccccc23)cc1` (stereo not drawn), for which the max response is 1.95% (inactive).

As for `O=[N+]([O-])c1cccc(/C=N/Nc2ncc(Br)cn2)c1`, the max response was 29.2% (active).

`CCc1c(C)nc2cc(C)[nH]n2c1=O`: the max response is -1.78% (inactive).

Take `CSCCC(NS(=O)(=O)c1ccccc1F)C(=O)N1CC=C(c2ccccc2)CC1` (stereo not drawn): the max response is -2.39% (inactive).

Regarding `COc1cccc(Nc2nnc(SCC(=O)N3CC(=O)Nc4ccccc43)s2)c1`, the max response was -2.67% (inactive).

With `CN1CCN(C(=O)COc2ccc(C(C)(C)C)cc2Br)CC1`, the max response is -0.455% (inactive).

Turning to `Cc1c(NC(=O)c2c([N+](=O)[O-])cnn2C)c(=O)n(-c2ccccc2)n1C`, the max response was -6.14% (inactive).

As for `CCn1ccnc1CN(C)C(=O)c1cc(COc2ccc(Cl)cc2OC)on1`, the max response is 39.1% (active).

With `Cc1nn(C)cc1/C=N/NC(=O)c1sc2ccccc2c1Cl`, the max response was 4.94% (inactive).

Turning to `O=C(/C=C/c1ccccc1)c1ccoc1`, the max response was 40.4% (active).

Turning to `CCOc1ccc(S(=O)(=O)NCCCn2ccnc2)cc1NC(C)=O`, the max response is -3.29% (inactive).

Regarding `CC(=O)Nc1cccc(NC(=O)c2ccc3c(c2)CCN3S(C)(=O)=O)c1`, the max response is 2.48% (inactive).

Turning to `COc1ccc(C(=O)CCC(=O)Nc2ccc(Cl)cc2)cc1`, the max response was 0.287% (inactive).

On to `O=C(O)c1ccccc1C(=O)Nc1nc(-c2ccccc2)cs1`, for which the max response is -3.4% (inactive).

As for `COc1ccc(C(=O)CCc2ccccc2O)c(OC)c1`, the max response was 32.7% (active).

Take `Cc1[nH][nH]c(=O)c1N=Nc1ccccc1`: the max response is -2.86% (inactive).

As to `Cc1ccc(N(NC(=O)C(C)(C)O)C(=O)c2ccccc2)cc1C`, the max response is -3.59% (inactive).

For `O=C(NCc1ccncc1)C1CCCN(S(=O)(=O)c2ccc(Br)cc2)C1` (stereo not drawn), the max response is 1.08% (inactive).

On to `Nc1cc(N2CCCCCC2)c2nonc2c1[N+](=O)[O-]`, for which the max response is -1.67% (inactive).

`C/C(=N\NC(N)=S)c1cccnc1`: the max response is -2.63% (inactive).

As to `Fc1cccc2ncnc(OCc3ccccc3)c12`, the max response was 6.13% (inactive).

As for `COc1cccc(-n2nc(C(=O)N3CCN(Cc4ccccc4)CC3)c3ccccc3c2=O)c1`, the max response was 1.57% (inactive).

On to `Cc1cc(C)nc(Nc2cc([N+](=O)[O-])ccc2C)n1`, for which the max response is 7.47% (inactive).

As to `O=C(NCCc1ccccn1)c1cc(-c2ccc(Cl)cc2)nc2ccccc12`, the max response is -4.89% (inactive).

With `CC(=O)c1sc(NC(=O)c2ccc(C)cc2)nc1C`, the max response was 54.3% (active).

`CC(C)Cc1cc(C(=O)NCCc2ccccc2)no1`: the max response is 53.1% (active).

With `COc1cc(/C=N/Nc2nn3cnnc3c3ccccc23)cc(OC)c1OC`, the max response is 17.3% (inactive).

Consider `O=C(c1ccncc1)N1CCN(c2ccc3ccccc3n2)CC1`, for which the max response was 8.94% (inactive).

In the case of `COc1cccc(Oc2ccc(N)cc2)c1`, the max response was 19.4% (active).

Regarding `COc1ccc(N(C(=O)c2snc(C(N)=O)c2N)C(C(=O)NC2CCCC2)c2ccc(C)o2)c(OC)c1` (stereo not drawn), the max response is -6.04% (inactive).

Take `CCOc1ccc(NC(=O)COc2ccc(S(=O)(=O)N3CCCC3)cc2)cc1`: the max response was 1.08% (inactive).

Take `Cc1cc(Oc2ccccc2)nc(N2CCOCC2)n1`: the max response was 11.6% (inactive).

Take `Cc1cccc(N(C)C(=O)c2cc3c(=O)[nH]c4ccc(C)cc4c3s2)c1`: the max response is -2.49% (inactive).

Regarding `COc1ccc(OCCNS(=O)(=O)Cc2ccccc2)cc1`, the max response was -3.58% (inactive).

As for `COc1cc(NC(=O)c2cccs2)ccc1NC(=O)c1ccccc1Cl`, the max response is 28.9% (active).

Turning to `CCC(=O)Nc1ccc2c(c1)nc(CCN1CCN(c3ccccn3)CC1)n2C`, the max response was -2.39% (inactive).

As for `Cc1oc(-c2ccccc2Cl)[n+]([O-])c1C`, the max response is -1.24% (inactive).

Take `O=C(Cn1c(NCCO)nc2ccccc21)c1ccc(Cl)cc1Cl`: the max response was -1.01% (inactive).

Regarding `CC(=O)Oc1ccc(-c2nc3c(C)cccc3c(=O)o2)cc1`, the max response is -4.07% (inactive).

For `CCOC(=O)c1cnc(SCc2nc(N)nc(Nc3ccc(OC)cc3)n2)nc1N`, the max response was 19.8% (inactive).

As to `COc1ccc(/C=C/C(=O)c2ccc(NS(=O)(=O)c3ccc(C)cc3)cc2)cc1O`, the max response was -1.98% (inactive).

Take `COc1ccc(-n2nnnc2SCC(=O)NCc2cccs2)cc1`: the max response is -3.1% (inactive).

With `O=C(NNC(=O)C1C2CCC(C2)C1C(=O)O)c1ccc(Cl)cc1` (stereo not drawn), the max response is 17.2% (active).

As to `OC(COc1ccc(F)cc1Cl)CN1CCc2ccccc2C1` (stereo not drawn), the max response was -2.68% (inactive).

For `COc1ccc(N/C=C(\C2OC(=O)c3ccccc32)[N+](=O)[O-])cc1` (stereo not drawn), the max response was 7.23% (inactive).

Take `COc1cc(OC)cc(C(=O)NC2CCN(C(=O)N3c4ccccc4Sc4ccccc43)CC2)c1`: the max response was 9.65% (inactive).

Take `O=C(NCc1ccccc1)C1=C[C@@H](C2CCCCC2)C[C@@H](OCc2ccc(CO)cc2)O1`: the max response was -2.03% (inactive).

Consider `COc1ccccc1NC(=O)C1=C(C)Nc2nc3ccccc3n2C1c1cccs1` (stereo not drawn), for which the max response was -6.14% (inactive).

For `COc1ccc(OC)c(NC(=S)N2CCc3ccccc3C2)c1`, the max response is 9.77% (inactive).

As to `CCCCn1c(N)c(N(CCOC)C(=O)c2oc3ccc(OC)cc3c2C)c(=O)[nH]c1=O`, the max response was -2.73% (inactive).

For `CC(=O)c1ccc(S(=O)(=O)NCc2nnnn2-c2ccccc2)cc1`, the max response is -4.62% (inactive).

For the molecule `CC(C)COC(=O)n1c(=O)oc2ccc(S(=O)(=O)N3CCCCC3)cc21`, the max response was -3.35% (inactive).

For the molecule `COc1ccc(C(=O)Nc2c(N)nc(SCC(=O)Nc3ccc(C(C)=O)cc3)[nH]c2=O)cc1`, the max response is 0.562% (inactive).

In the case of `O=C(NCc1ccccc1Cl)C1CCN(c2ncnc3c2nc2n3CCCCC2)CC1`, the max response was 17% (inactive).

Consider `COc1cc(/C=C2/C(=O)ON=C2C)ccc1OCc1cccc(F)c1`, for which the max response was 27.9% (inactive).

On to `CSCCC(NS(=O)(=O)c1ccc2c(c1)oc(=O)n2C)C(=O)NC1CCCc2ccccc21` (stereo not drawn), for which the max response was 7.75% (inactive).

Take `CCOc1ccccc1N1CCN(C(=S)Nc2ccc(S(N)(=O)=O)cc2)CC1`: the max response is -1.52% (inactive).

Take `Fc1ccc2[nH]c3c(N4CCN(Cc5ccc6c(c5)OCO6)CC4)ncnc3c2c1`: the max response is -4.86% (inactive).

On to `Cc1cc(=O)[nH]c(Nc2cccc(Br)c2)n1`, for which the max response was -1.7% (inactive).

Regarding `Clc1ccc2nc(CSc3ccccc3)cn2c1`, the max response is 26.2% (active).

On to `CS(=O)(=O)N1CCN(CC(=O)NC2CCCC2)CC1`, for which the max response was 2.24% (inactive).

Regarding `c1ccc2c(CSCc3nc4ccccc4[nH]3)cccc2c1`, the max response was 13.2% (active).

In the case of `C/C(=N\NC(=O)Cc1ccc(Br)cc1)c1cccnc1`, the max response is 1.49% (inactive).

`Fc1ccc2nc(-c3ccccc3)nc(SCc3nnc(-c4ccccc4)o3)c2c1`: the max response is -4.64% (inactive).

With `COc1c(C(C)C)oc2cc3oc(=O)ccc3cc12`, the max response was 60.5% (active).

Take `Cn1nccc1/C=N\NC(=O)c1ccc(Cl)cc1`: the max response was 14.7% (active).

For `C/C(CC(=O)Nc1cccc(C(F)(F)F)c1)=N\NC(=O)C(=O)NCC(C)C`, the max response is -3.56% (inactive).

On to `COc1ccc(C(=O)NCCc2ccc(S(N)(=O)=O)cc2)cc1OC`, for which the max response is 9.83% (inactive).

With `Cc1ccc(NC(=O)c2cc(-c3ccccc3O)n[nH]2)cc1C`, the max response is 12% (inactive).

As for `COc1ccc(-n2nc3c(N4CCC(C(=O)NCc5ccccc5)CC4)nnc(C)c3c2C)cc1`, the max response was -13.3% (inactive).

For `CCC(C)[C@@H](N)C(=O)O` (stereo partly drawn), the max response is -4.08% (inactive).

Regarding `CN1CCNC(=O)C1CC(=O)NCCC1=CCCCC1` (stereo not drawn), the max response was 6.87% (inactive).

For `Cc1ccccc1-n1cc(CNC(=O)C2CCC(=O)N(C3CC3)C2)cn1` (stereo not drawn), the max response was -1.75% (inactive).

`CCc1ccc(C(=O)NN=C2CCCCCC2)s1`: the max response is 33% (active).

Turning to `O=C(Nc1ccccc1F)c1ccc(Cn2cc(Br)cn2)cc1`, the max response is 27.6% (active).

For `CCCC(C(=O)NC1CCCC1)N(C(=O)Cn1nnc(-c2ccc(C)o2)n1)c1cccc(O)c1` (stereo not drawn), the max response was -3.39% (inactive).

For `Clc1ccc(C[n+]2cc(-c3ccc(Cl)cc3)n3c2CCC3)cc1`, the max response is 1.82% (inactive).
